Measured values published in ChEMBL document CHEMBL3988442, “University of Dundee, Small-Polar-MMV Screening Library” (2021).
For some assays here: Measured potencies and affinities stand elsewhere.

Tests used:
Design in all cases: scale not given: direction of the effect not stated beside the values
[1] = molecular target: Protein translocase subunit SecA (Escherichia coli (strain K12)) (UniProt P10408); test: Assay to Identify E. coli SecA ATPase Inhibitors; assay type: functional; conditions: 30 µM
[2] = molecular target: T1, Ubiquitin-activating enzyme e1, putative (Leishmania donovani (strain BPK282A1)) (UniProt E9BSI1); test: Leishmania donovani Ubiquitin Activating Enzyme (LdE1); assay type: functional; conditions: 30 µM
T1 sequence (whole entry): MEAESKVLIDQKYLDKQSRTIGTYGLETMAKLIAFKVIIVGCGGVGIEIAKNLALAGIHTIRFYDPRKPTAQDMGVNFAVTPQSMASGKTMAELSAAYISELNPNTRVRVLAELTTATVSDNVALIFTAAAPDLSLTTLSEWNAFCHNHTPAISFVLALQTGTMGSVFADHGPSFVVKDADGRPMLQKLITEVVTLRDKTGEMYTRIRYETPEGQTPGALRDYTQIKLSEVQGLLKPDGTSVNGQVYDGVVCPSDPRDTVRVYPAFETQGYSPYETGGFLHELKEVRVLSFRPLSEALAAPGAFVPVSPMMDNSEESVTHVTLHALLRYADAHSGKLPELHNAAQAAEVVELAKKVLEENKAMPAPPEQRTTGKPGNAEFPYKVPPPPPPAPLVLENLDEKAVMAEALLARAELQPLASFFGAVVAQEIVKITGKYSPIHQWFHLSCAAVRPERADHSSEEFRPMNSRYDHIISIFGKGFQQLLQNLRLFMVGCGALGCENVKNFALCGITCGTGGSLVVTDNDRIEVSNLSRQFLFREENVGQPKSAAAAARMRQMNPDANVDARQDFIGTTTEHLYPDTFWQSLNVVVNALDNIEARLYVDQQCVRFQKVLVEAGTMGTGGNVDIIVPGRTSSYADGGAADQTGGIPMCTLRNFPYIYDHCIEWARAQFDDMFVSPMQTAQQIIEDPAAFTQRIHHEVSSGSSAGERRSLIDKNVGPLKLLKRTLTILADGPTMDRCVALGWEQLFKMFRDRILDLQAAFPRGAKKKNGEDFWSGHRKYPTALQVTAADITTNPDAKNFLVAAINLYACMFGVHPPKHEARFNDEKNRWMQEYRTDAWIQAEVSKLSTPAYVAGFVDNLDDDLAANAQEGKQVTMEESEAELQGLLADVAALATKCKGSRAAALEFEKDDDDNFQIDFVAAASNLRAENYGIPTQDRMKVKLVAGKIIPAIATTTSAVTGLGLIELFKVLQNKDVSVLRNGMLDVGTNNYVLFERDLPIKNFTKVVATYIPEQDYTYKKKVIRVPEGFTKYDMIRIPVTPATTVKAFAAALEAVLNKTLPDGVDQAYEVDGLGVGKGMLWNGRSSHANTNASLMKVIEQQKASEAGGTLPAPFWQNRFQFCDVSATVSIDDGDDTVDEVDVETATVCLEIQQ

[3] = molecular target: T2, Aspartate--tRNA(Asp/Asn) ligase (Mycobacterium tuberculosis (strain ATCC 25618 / H37Rv)) (UniProt P9WFW3); test: Assay for Asp RNA synthetase-1 from Mycobacterium tuberculosis; assay type: functional; conditions: 30 µM; also: in the data most compounds retested in dose-response had high values
T2 sequence (whole entry): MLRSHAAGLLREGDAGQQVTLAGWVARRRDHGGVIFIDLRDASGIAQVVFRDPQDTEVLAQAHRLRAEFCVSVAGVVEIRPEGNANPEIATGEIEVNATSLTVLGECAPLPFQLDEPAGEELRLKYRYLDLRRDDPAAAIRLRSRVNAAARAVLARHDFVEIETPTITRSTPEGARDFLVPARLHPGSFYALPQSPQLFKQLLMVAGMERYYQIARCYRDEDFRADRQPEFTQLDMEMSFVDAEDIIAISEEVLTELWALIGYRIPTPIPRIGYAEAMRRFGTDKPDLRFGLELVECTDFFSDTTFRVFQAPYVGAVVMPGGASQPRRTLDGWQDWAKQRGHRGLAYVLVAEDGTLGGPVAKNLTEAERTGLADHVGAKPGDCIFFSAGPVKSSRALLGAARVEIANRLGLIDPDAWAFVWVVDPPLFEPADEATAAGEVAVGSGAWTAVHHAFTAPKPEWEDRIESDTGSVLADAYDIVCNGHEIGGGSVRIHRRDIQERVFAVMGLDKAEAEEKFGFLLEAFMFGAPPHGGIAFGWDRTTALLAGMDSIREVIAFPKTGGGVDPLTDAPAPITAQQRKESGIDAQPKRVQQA

[4] = molecular target: AMP-activated protein kinase, AMPK (Homo sapiens) (UniProt P54646+O43741+P54619+Q9UGJ0+Q9Y478+Q13131+Q9UGI9); test: AMP-dependent Kinase enzyme assay. An in vitro enzyme assay that detects ADP turnover that is directly proportional to AMPK activity. This uses naive AMPK that is activated during the assay with MK-8722; assay type: functional; conditions: 30 µM
[5] = molecular target: Sialic acid-binding Ig-like lectin 9 (Homo sapiens) (UniProt Q9Y336); test: Hs-Siglec9 ALPHAscreen SOP 20170721; conditions: 10 µM
Trypanosoma cruzi = test: Trypanosoma cruzi phosphomannomutase and mannose-1-phosphate guanylyltransferase assay; assay type: functional; conditions: 10 µM
[6] = molecular target: T3, Arginase-2, mitochondrial (Homo sapiens) (UniProt P78540); test: in vitro enzyme assay to detect the production of urea directly proportional to the activity of Arginase II; assay type: functional; conditions: 33.3 µM; also: in the data most compounds retested in dose-response had high values
T3 sequence (whole entry): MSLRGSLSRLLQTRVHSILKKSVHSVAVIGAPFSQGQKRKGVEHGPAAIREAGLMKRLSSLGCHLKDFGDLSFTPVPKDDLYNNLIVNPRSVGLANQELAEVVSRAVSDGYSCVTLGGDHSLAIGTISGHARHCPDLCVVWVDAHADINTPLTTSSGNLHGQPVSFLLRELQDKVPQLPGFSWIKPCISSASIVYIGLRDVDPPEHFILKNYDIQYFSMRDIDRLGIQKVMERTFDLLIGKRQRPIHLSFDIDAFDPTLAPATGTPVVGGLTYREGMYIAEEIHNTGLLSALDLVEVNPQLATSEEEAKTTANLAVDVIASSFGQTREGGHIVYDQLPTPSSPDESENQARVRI

[7] = molecular target: T4, Proteasome subunit beta (Trypanosoma cruzi) (UniProt O96673); test: Trypanosoma cruzi proteasome chymotrypsin-like activity (TcProtChymo) assay.; also: in the data most compounds retested in dose-response had high values; assay type: functional; conditions: 9.37 µM
T4 sequence (whole entry): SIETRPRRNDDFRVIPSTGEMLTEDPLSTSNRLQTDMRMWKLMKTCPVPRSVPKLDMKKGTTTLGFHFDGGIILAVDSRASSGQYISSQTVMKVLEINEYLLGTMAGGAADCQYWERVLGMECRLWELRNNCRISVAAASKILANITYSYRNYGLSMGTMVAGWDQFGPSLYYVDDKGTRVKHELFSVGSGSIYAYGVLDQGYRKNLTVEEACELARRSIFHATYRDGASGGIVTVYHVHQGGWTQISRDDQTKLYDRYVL

Homo sapiens = species on record: Homo sapiens; test: To identify inhibition of the IFN signalling (Jak-Stat) pathway via expression of an eGFP reporter gene under the control of an IFN-stimulated response element (ISRE) containing MxA promoter.; assay type: functional; conditions: 30 µM
[8] = molecular target: Shiga toxin 2 (Escherichia coli O157:H7) (UniProt P09385+P09386); test: E. coli 0.157:H7 Shiga Toxin SOP - stx2 screening assay; assay type: functional; conditions: 30 µM
[9] = molecular target: T5, Tyrosyl-tRNA synthetase, putative (Trypanosoma cruzi (strain CL Brener)) (UniProt Q4DSP6); test: Trypanosoma cruzi tyrosyl tRNA synthetase (TcYRS) _High Tyrosine SOP; assay type: functional; conditions: 30 µM; also: in the data most compounds retested in dose-response had high values
T5 sequence (whole entry): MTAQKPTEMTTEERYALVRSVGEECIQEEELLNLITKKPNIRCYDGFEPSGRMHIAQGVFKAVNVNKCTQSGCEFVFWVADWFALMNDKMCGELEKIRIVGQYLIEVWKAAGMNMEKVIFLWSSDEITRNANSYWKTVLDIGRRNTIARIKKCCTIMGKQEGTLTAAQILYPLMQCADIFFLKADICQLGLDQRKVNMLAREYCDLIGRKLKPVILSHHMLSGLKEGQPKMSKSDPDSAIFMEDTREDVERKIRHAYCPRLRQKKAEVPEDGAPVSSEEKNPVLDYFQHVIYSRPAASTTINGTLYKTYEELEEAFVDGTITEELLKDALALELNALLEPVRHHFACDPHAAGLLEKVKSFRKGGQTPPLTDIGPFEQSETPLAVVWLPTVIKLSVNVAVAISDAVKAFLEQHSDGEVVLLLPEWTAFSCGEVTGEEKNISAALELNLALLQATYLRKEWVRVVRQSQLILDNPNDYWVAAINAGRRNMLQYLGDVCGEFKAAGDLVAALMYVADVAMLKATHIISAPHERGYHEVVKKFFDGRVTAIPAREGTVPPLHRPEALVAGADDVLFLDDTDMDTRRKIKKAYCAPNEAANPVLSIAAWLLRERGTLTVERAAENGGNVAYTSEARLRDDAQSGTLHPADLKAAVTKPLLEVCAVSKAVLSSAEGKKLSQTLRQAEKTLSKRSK

[10] = molecular target: T5, Tyrosyl-tRNA synthetase, putative (Trypanosoma cruzi (strain CL Brener)); test: Trypanosoma cruzi tyrosyl tRNA synthetase (TcYRS) SOP; assay type: functional; conditions: 30 µM
[11] = molecular target: Chromo domain-containing protein 1 (Saccharomyces cerevisiae (strain ATCC 204508 / S288c) (Baker's yeast)) (UniProt P32657); test: ScCHD-1 Enzyme Inhibition Assay; assay type: functional; conditions: 30 µM; also: in the data most compounds retested in dose-response had high values
Sequence of Chromo domain-containing protein 1 (Saccharomyces cerevisiae (strain ATCC 204508 / S288c) (Baker's yeast)) (P32657 whole entry, the tested form may be a part): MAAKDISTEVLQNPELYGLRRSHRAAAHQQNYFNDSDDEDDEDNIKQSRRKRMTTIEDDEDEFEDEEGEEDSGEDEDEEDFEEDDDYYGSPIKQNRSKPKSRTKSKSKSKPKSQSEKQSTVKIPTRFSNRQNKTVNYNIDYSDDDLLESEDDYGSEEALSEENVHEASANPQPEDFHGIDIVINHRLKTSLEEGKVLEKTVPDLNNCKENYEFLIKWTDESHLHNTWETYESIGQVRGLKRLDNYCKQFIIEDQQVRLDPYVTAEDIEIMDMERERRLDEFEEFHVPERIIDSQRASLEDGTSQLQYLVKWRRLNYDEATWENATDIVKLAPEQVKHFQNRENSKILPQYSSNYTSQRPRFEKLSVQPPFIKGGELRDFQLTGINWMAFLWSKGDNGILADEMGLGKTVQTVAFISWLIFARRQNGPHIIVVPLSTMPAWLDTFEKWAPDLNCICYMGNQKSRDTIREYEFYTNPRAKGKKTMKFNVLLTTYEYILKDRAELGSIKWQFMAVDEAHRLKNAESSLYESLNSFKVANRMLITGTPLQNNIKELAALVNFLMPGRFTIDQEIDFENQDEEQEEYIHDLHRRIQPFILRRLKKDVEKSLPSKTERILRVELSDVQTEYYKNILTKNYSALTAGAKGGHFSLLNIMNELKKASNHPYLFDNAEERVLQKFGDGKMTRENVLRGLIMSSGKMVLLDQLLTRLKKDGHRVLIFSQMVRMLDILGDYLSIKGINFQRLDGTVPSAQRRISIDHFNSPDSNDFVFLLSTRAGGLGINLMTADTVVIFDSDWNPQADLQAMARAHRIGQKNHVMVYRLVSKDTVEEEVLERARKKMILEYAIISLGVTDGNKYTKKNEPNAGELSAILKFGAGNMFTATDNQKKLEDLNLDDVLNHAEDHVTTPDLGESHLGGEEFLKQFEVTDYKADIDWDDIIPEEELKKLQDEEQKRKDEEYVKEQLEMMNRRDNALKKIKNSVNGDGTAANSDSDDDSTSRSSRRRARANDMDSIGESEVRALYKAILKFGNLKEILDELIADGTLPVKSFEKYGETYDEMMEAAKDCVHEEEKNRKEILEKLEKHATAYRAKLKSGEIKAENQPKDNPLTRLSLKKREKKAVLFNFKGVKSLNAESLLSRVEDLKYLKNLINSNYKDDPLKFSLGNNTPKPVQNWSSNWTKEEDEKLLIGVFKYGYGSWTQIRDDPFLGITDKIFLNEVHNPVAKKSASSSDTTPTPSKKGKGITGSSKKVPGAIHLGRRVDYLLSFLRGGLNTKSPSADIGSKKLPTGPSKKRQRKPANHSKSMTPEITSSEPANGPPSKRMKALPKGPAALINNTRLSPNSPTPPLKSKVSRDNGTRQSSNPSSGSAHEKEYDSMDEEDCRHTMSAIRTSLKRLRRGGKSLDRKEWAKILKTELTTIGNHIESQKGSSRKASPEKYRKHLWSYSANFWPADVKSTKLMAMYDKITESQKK

Sequence of Protein translocase subunit SecA (Escherichia coli (strain K12)) (P10408 whole entry): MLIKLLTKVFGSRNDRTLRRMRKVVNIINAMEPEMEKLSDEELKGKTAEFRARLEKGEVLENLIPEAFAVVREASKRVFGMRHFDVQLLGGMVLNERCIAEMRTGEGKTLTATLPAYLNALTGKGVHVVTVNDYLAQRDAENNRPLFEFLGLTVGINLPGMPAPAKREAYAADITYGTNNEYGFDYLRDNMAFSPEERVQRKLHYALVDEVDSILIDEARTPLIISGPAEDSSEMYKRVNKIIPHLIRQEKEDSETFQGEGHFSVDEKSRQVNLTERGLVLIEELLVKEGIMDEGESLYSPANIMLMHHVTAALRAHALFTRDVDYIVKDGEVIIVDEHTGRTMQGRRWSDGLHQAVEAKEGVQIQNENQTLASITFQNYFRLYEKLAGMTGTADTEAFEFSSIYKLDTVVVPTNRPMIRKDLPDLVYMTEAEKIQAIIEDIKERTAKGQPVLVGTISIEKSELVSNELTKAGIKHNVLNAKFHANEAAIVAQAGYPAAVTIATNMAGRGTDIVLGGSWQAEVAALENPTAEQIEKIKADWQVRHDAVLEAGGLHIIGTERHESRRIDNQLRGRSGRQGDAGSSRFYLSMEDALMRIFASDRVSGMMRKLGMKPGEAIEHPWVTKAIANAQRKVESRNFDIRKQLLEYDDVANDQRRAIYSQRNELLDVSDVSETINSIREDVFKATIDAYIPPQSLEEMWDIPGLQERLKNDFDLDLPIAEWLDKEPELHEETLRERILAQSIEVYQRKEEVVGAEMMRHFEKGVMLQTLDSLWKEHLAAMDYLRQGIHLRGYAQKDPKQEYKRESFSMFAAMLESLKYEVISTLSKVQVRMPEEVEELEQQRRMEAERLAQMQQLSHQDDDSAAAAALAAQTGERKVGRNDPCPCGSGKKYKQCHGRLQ
Sequence of Sialic acid-binding Ig-like lectin 9 (Homo sapiens) (Q9Y336 whole entry): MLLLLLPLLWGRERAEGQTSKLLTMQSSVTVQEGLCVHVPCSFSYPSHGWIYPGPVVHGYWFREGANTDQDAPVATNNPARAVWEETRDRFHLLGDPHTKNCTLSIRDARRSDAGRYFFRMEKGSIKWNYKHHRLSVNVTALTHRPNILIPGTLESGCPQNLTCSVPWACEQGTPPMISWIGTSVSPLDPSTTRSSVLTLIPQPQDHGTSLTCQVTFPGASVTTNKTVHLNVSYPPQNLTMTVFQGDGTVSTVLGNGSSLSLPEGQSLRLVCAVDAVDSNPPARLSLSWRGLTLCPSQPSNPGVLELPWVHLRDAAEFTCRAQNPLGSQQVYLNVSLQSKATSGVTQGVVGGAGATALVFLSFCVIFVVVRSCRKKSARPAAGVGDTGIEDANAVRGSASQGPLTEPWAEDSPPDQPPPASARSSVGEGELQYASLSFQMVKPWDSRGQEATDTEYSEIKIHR

| Structure (SMILES) | Percent Effect [1] | Percent Effect [2] | Percent Effect [3] | Percent Effect [4] | Percent Effect [5] | Percent Effect (Trypanosoma cruzi) | Percent Effect [6] | Percent Effect [7] | Percent Effect (Homo sapiens) | Percent Effect [8] | Percent Effect [9] | Percent Effect [10] | Percent Effect [11] |
| --- | --- | --- | --- | --- | --- | --- | --- | --- | --- | --- | --- | --- | --- |
| Cc1cccc(CN2CC[C@@H]3[C@@H]2CCN3C(=O)c2cnoc2C)n1 | -3.21% | 10.8% | -2.46% | -5.71% | -1.95% | 5.27% | 34.2% | 10.7% | 7.71% | 5.3% | 3.96% | 15.8% | -1.59% |
| O=C([C@H]1C[C@H]2OCC[C@H]2N(Cc2ccncc2)C1)N1CCCCO1 | -5.42% | 18.7% | 0.349% | -3.96% | -0.793% | 5.6% | -46.4% | 15.9% | -2.86% | -11.8% | 8.33% | 25% | -6.46% |
| O=C(Cc1ccccc1)N1CCN(Cc2noc(C3CC3)n2)CC1 | -1.81% | 11.4% | -2.26% | 0.817% | 1.57% | -4.62% | -3.23% | 12.9% | -5.12% | 0.476% | 7.29% | 15.2% | -22.4% |
| Cc1n[nH]c2c1C(c1ccsc1)SCC(=O)N2 (stereo not given) | 0.859% | 15.6% | 6.57% | 7.18% | -13.4% | -4.24% | 0.645% | 16% | 19.9% | 1.07% | 5.29% | 6.41% | -7.85% |
| Cc1csc(CN2CCC[C@]3(C[C@H](Oc4ccccn4)CO3)C2)n1 | 0.108% | 16.4% | 2.42% | -0.448% | 1.76% | 3.57% | 2.4% | 3.85% | 21.9% | -19.3% | 3.12% | 21% | -4.03% |
